High-throughput results from PubChem BioAssay.
Cycloheximide cs – affects cycloheximide protein synthesis inhibition readout, counter-screen; max response, %; cell reporter, cycloheximide protein synthesis inhibition counterscreen; actives 12% (n = 300,000); in the data active means max response mostly above about 13%, no sharp cut-off; inactive means mostly below about 14%; further: read at 38.3 µM for the half of the compounds with a filed dose; 0% is about no effect
Shiga toxin inh – blocks Shiga toxin action in Vero cells; Vero cells, Shiga toxin protein synthesis inhibition reporter; inhibition, % at 38.7 µM; actives 9.2% (n = 290,000); AID 2315; in the data active means inhibition mostly above about 28%, no sharp cut-off; inactive means mostly below about 43%; further: 0% is about no effect
NS1 inh – blocks influenza NS1 protein function; Potency, µM (titrated, usually from 46.1 µM), inactives show top-dose activity, positive = more growth; actives 0.4% (n = 270,000); AID 2326; calls by dose curve; further: potency means the concentration at half of the fitted maximal effect; actives are rising curves; nearly all actives have a fitted effect of over 50% in size
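Recovery from NS1-induced slow growth read by OD600 in budding yeast switched to galactose assay medium (pH 6.0, -URA) at 1:100 dilution. Compound 23 nl per well; the matching strain lacking NS1 serves as control.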
AmpC inh detg – inhibitors of E. coli AmpC beta-lactamase with detergent; P00811; AmpC hydrolysis of nitrocefin, absorbance 480 nm, 0.01% Triton; Potency, µM (doses to about 114 µM), without a hit: top-dose activity change, negative = inhibition, actives largely listed as inhibitors; actives 0.041% (n = 370,000); AID 485294;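 further: potency means the concentration at half of the fitted maximal effect; 0% = no-compound wells and -100% = no-enzyme wells; nearly all actives have a fitted effect of over 25% in size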
Target sequence (P00811 whole entry, looked up): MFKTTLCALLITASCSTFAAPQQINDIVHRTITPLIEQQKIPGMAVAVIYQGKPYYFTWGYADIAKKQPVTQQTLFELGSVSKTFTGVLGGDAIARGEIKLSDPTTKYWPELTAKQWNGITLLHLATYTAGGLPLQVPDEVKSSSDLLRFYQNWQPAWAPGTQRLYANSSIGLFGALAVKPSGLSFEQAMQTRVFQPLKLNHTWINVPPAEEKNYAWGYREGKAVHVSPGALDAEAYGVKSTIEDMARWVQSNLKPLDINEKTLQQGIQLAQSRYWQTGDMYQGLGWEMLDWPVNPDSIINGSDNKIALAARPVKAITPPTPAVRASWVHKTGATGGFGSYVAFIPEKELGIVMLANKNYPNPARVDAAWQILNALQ
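AmpC (5.3 nM in the dispensed reagent) in 20 mM phosphate pH 7.0 with 0.01% (detergent screen) or 0.0001% Triton X-100 was preincubated with compounds for 15 min at room temperature. Nitrocefin was then added from an 800 uM solution, and hydrolysis was followed at 480 nm.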
AmpC inh no detg – inhibitors of E. coli AmpC beta-lactamase without detergent; AmpC nitrocefin hydrolysis, absorbance 480 nm, 0.0001% Triton; Potency, µM (series often up to 57.1 µM), without a hit: at the highest dose activity change, negative = inhibition, hits mostly inhibitors; actives 0.52% (n = 330,000);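 further: potency means the concentration at half of the fitted maximal effect; plate controls were no compound for no effect and no enzyme for full effect; nearly all actives have a fitted effect of over 20% in size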
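20 mM phosphate pH 7.0 + 0.01% (detergent screen) or 0.0001% Triton X-100; 5.3 nM AmpC reagent; cpd preinc 15 min RT; nitrocefin (800 uM stock) to start; A480 q20 s × 4 min; Activity was normalised to no-enzyme and no-compound control wells.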
* = called active by the depositor; ? = inconclusive; . = no result shown; + = active, no number. Only a selection was taken, and hits are over-represented in it overall. Unless noted, the call rests on the fitted dose curve; in most records, active means well fitted curve in the direction sought with a large enough effect; inconclusive means small, poorly fitted or top-dose-only effect, or another doubt; inactive means no such curve, though single readings can be large; an effect the other way counts as inactive or inconclusive.

SMILES	Cycloheximide cs	Shiga toxin inh	NS1 inh	AmpC inh detg	AmpC inh no detg
O=C(CNC(=O)c1ccc(Cl)cc1Cl)NCC1CCCO1 (stereo not given)	-2	-5	4%	?	-9%
CC(C)C(=O)Nc1nc2cc3c(cc2s1)OCCO3	55*	93*	0%	4%	-24%
CC(=O)Oc1ccc(C(=O)[C@H]2[C@H]3C(=O)N(c4ccccc4)C(=O)[C@H]3[C@@H]3C=CC=NN32)cc1	11	-10	?	-1%	-17%
Cc1cc2c(C)nc(N/N=C/c3ccc(F)cc3)nc2o1	18*	25	3%	0%	-16%
CCC(=O)NC(=S)Nc1ccc(-c2nc3ccccc3s2)cc1	49*	69*	2%	-10%	-17%
Cc1nc(C)c(-c2csc(Nc3ccc(N)cc3)n2)s1	35*	69*	-5%	?	0%
C=C1C(=O)O[C@H]2C[C@]3(C)C([C@@H](OC(=O)/C(C)=C/C)[C@H]12)[C@](C)(O)CC[C@H]3O (stereo not given in full)	30*	34	8%	-14%	-1%
COc1ccccc1NC(=O)c1ccc(COc2ccccc2OC)o1	1	-8	-36%	-12%	-3%
CCc1ccc(-c2cc3c(=O)n(CC(=O)NCCCN4CCC(Cc5ccccc5)CC4)nc(C)n3n2)cc1	0	-6	-5%	0%	1%
Cc1ccc(C(=O)c2c(N)c(C(=O)Nc3cccc(C(F)(F)F)c3)c3ccccn23)cc1	.	.	.	19%	.
CC(Sc1nnc(-c2cccs2)n1N)C(=O)NCC1CCCO1 (stereo not given)	.	.	.	-1%	-21%
CCOC(=O)N1CCN(Cc2nc3cc(NC(=O)c4ccccc4[N+](=O)[O-])ccc3n2C(C)C)CC1	.	.	.	-2%	.
CCCS(=O)(=O)NCCc1cc2ccc(C)cc2[nH]c1=O	12*	28*	2%	2%	-21%
Cc1cccnc1NC(=O)CN1C(=O)c2ccccc2S1(=O)=O	.	.	.	?	18%
C/C(=N\Nc1ccccn1)c1ccc(C(C)C)cc1	47*	104*	.	-1%	-26%
Cc1cc(C)n2nc(SCc3nc4ccccc4[nH]3)nc2n1	14	+	?	?	-4%
Cc1cc(S(=O)(=O)Nc2ccc(C(=O)NCC(c3ccco3)N(C)C)cc2)ccc1F (stereo not given)	.	.	.	-15%	-39%
COCC(=O)N/N=C\c1ccc(OC/C=C/c2ccccc2)c(OC)c1	-2	-4	-41%	-4%	21%
Cc1nnsc1C(=O)NNc1ccc(C(C)(C)C)cc1	-3	-13	-4%	7%	-31%
CCOC(=O)c1c(NC(=O)c2nc(SC(C)C)ncc2Cl)sc2c1CCCC2	.	.	.	15%	.
N/C(=N\OC(=O)c1ccc(Br)o1)c1ccccn1	26*	61*	-34%	1%	-18%
CCCOc1ccc(C(=O)Nc2cc3c(cc2N2CCCCC2)n(C)c(=O)n3C)cc1	.	.	.	21%	.
CCc1cc(C(=O)NNC(=S)Nc2cccc(C)c2)cs1	28*	66*	-11%	4%	-18%
CN1CCCN(C(=O)c2ccc(Br)cc2)CC1	-4	-7	21%	-4%	5%
COc1ccc(C2(C)CC(C)(C)Nc3ccccc32)cc1 (stereo not given)	0	.	-6%	9%	-15%
SMILES	Cycloheximide cs	Shiga toxin inh	NS1 inh	AmpC inh detg	AmpC inh no detg
O=C(NNC(=O)c1ccccc1)C(=O)N1CCCCC1	-2	15	10%	0%	-12%
N/C(=N\OC(=O)C(c1ccccc1)c1ccccc1)c1cccnc1	22	-6	-105%	-6%	18%
CCn1c(C)nc2cc(C(=O)NNC(=S)Nc3ccc(C)cc3)ccc21	12	25	-40%	3%	-24%
COC(=O)c1ccc(COC(=O)Cc2n[nH]c(=O)c3ccccc23)cc1	27*	27	5%	-2%	-18%
O=C(Nc1ccccc1NC(=O)c1ccccc1F)c1ccccc1F	1	-6	-12%	-17%	-18%
N/C(Cc1ccc([N+](=O)[O-])cc1)=N\OC(=O)c1ccccc1F	18*	38*	-3%	2%	-14%
O=C(COC(=O)C1CC1)Nc1ccc(OC(F)F)cc1	26*	24*	-11%	0%	-10%
O=C(/C=C/c1ccc2c(c1)OCO2)N1CCCCC1	39*	45*	-18%	?	-10%
O=C(Nc1nc(-c2ccc3c(c2)OCO3)cs1)C1CC1	44*	66*	-53%	-4%	-16%
CCN1C(=O)c2ccc(C(=O)Nc3nccs3)cc2C1=O	12*	31*	-16%	-14%	-39%
